Most compounds without a hit are left out; they make up all but 4% or so of the library.
ADAM17 inh = ADAM17 inhibition, QFRET primary screen. inhibition, % at 6.95 µM. AID 720648. recombinant ADAM17, EDANS/DABCYL FRET peptide cleavage. P78536. actives 0.83% (n = 370,000);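 active = inhibition above the mean of compounds lying between control limits plus 3 SD, set per campaign, cut at about 8.5% in these data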;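 note: 0% = DMSO-only wells as the low control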
aDG glyco act = alpha-DG glycosylation activation | Pro5-aDG cells, alpha-DG glycosylation AlphaScreen (IIH6); 0% Pro5, 100% B10-LARGE cell signal | activation, % at 10 µM | actives 0.22% (n = 360,000);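 active = activation of at least 8% versus controls, or a plate z-score of at least 8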;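 note: Pro5 are CHO cells carrying HIG-tagged alpha-DG that lacks glycosylation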
FAS TE block = FAS thioesterase (human) inhibition; P49327; actives 0.67% (n = 360,000); AID 602261; recombinant FAS-TE, OMFH fluorogenic substrate, fluorescence endpoint; inhibition, % at 15 µM;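 active = compounds whose normalised, plate-corrected inhibition of enzyme fluorescence in the single-dose primary screen is 50% or more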;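 note: 0% = DMSO with enzyme and 100% = substrate without enzyme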
GRIN3A LBD mod = modulates the human NR3A ligand-binding domain; AID 1259313; NR3A LBD differential scanning fluorimetry, Tm shift; 0% = protein alone, 100% = glycine-bound protein; Tm shift relative to glycine control, % at 25 µM; actives 2.5% (n = 340,000);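 active = melting temperature shift of at least 10% of the positive control shift, at one fixed dose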
ADAM10 inh = ADAM10 inhibition, QFRET primary screen | O14672 | inhibition, % at 7 µM | AID 720582 | recombinant ADAM10, EDANS/DABCYL FRET peptide cleavage, 3 h | actives 0.62% (n = 370,000);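 active = inhibition above a per-campaign cutoff equal to the mean of compounds falling between control-based bounds plus 3 SD, cut at about 20% in these data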;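 note: 0% = DMSO wells while the 100% control is not disclosed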
ADAM10 confirm = confirmation of inhibitors of human ADAM10; ADAM10 QFRET peptide cleavage, EDANS fluorescence; shares compounds with ADAM10 inh; inhibition, % at 6.95 µM; actives 1% (n = 2,100);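 active = inhibition above about 20% chosen separately for each screening run, limit read from the data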;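 note: 0% = DMSO wells and 100% = marimastat wells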
ADAM17 ctr = inhibits human ADAM17 in ADAM10 exosite counter-screen. shares compounds with ADAM10 inh. ADAM17 QFRET peptide cleavage, EDANS fluorescence. inhibition, % at 6.95 µM. actives 0.5% (n = 2,100). AID 743214;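 active = mean triplicate inhibition above the solvent-only control wells' mean plus 3 SD, cut at about 12% in these data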;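 note: 0% = DMSO wells and 100% = marimastat wells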
ADAM10 ctr = counter-screen for ADAM17 exosite inhibitors: inhibitors of human ADAM10; shares compounds with ADAM17 inh; recombinant ADAM10, EDANS/DABCYL FRET peptide cleavage, 3 h; inhibition, % at 6.95 µM; actives 47% (n = 2,900); AID 743256;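 active = mean inhibition over the triplicate runs exceeds the activity threshold set in the earlier primary screen, cut at about 20% in these data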;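 note: 0% = DMSO wells and 100% = marimastat wells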
ADAM17 confirm = confirmation of inhibitors of human ADAM17. shares compounds with ADAM17 inh. recombinant ADAM17, EDANS/DABCYL QFRET peptide cleavage. inhibition, % at 6.95 µM. actives 65% (n = 2,900);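 active = mean inhibition across replicates above the hit cutoff set in the primary screen, cut at about 8.5% in these data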;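 note: 0% = DMSO wells and 100% = marimastat wells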
* hit, by the source's call; x = no result shown.

SMILES	ADAM17 inh	aDG glyco act	FAS TE block	GRIN3A LBD mod	ADAM10 inh	ADAM10 confirm	ADAM17 ctr	ADAM10 ctr	ADAM17 confirm
CN(C)c1ccc(C(CNS(=O)(=O)c2ccc(F)c(F)c2)c2c[nH]c3ccccc23)cc1 (stereo not given)	13.7*	-0.4	36.4	22.5*	40.0*	13.1	4.2	54.5*	31.2*
COc1cccc(/C=C2\N=C(SC)SC2=O)c1OC	-5.0	0.3	-6.5	3.7	-11.5	x	x	x	x
O=C(Nc1ccc(C(F)(F)F)cc1)c1cc(S(=O)(=O)NCC2COc3ccccc3O2)ccc1F (stereo not given)	12.6*	4.3	44.3	32.1*	25.3*	5.5	2.0	50.6*	23.6*
CC(C)(C)NC(=O)C(c1ccc(-c2ccccc2)cc1)N(C[C@H]1CC[C@@H]([C@@H]2CC[C@H](CO)O2)O1)C(=O)c1ccc2ccccc2c1 (stereo not given in full)	10.3*	0.3	15.8	2.1	21.2*	3.2	0.7	16.0	10.1*
COc1ccc([N+](=O)[O-])cc1NC(=S)NC(NC(=O)C(c1ccccc1)c1ccccc1)C(Cl)(Cl)Cl (stereo not given)	19.2*	1.7	41.0	9.7	32.1*	9.1	2.9	29.1*	13.9*
CCOc1ccc(NS(=O)(=O)c2cc(NC(=O)c3cccc(C)c3)ccc2Cl)cc1	13.7*	0.6	30.2	9.4	31.1*	7.8	3.0	31.4*	18.7*
C#CCN(C[C@@H]1[C@@H](OC(=O)NC2CCCC2)[C@@H](OC(=O)NC2CCCC2)CN(C(=O)OC(C)C)N1C(=O)OC(C)C)S(=O)(=O)c1ccc(C)cc1	15.1*	0.4	14.0	x	32.5*	5.5	2.7	54.1*	21.2*
COc1ccc(-c2noc(CCC(=O)NCCCN3CCC(C)CC3)n2)cc1	-4.9	0.2	-3.9	-1.4	-8.3	x	x	x	x
Cc1cc(-c2n[nH]c(=S)n2/N=C/c2ccccc2[N+](=O)[O-])n[nH]1	10.9*	0.0	-8.2	2.2	21.1*	-1.4	-0.3	0.3	4.1
CC1(C(=O)N2CCN(C(=O)c3ccco3)CC2)CCN1Cc1ccccc1OC(F)F (stereo not given)	-3.8	0.0	-11.1	x	-12.4	x	x	x	x
Cc1ccc(-n2c(Cc3cccs3)nnc2SCC(=O)Nc2cccc3ccccc23)cc1	10.7*	x	x	x	26.3*	7.6	2.0	16.2	8.1
CCCCNS(=O)(=O)c1ccc2nc(SCC(=O)Nc3ccccc3)[nH]c2c1	9.1*	-0.3	3.5	-3.8	22.8*	3.1	-0.6	10.3	2.9
CCOC(=O)c1c(C)[nH]c(C(=O)C(C)OC(=O)c2cccc(OCc3c(C)noc3C)c2)c1C (stereo not given)	13.4*	3.8	17.1	-9.1	29.9*	6.3	2.4	47.4*	22.5*
Cc1ccc(-c2ccnc3cc(C)nn23)cc1	-6.4	-0.1	-6.4	0.0	-13.2	x	x	x	x
O=C(NC(NC(=S)Nc1cccc(Cl)c1)C(Cl)(Cl)Cl)OCc1ccccc1 (stereo not given)	10.3*	1.9	36.9	29.4*	28.4*	11.5	3.8	35.0*	20.2*
O=C(COc1ccccc1)N1CCN(C(=O)c2cccs2)CC1	-1.4	0.0	-5.8	0.4	8.9	x	x	x	x
CCc1nc(N2CCN(C(=S)NCCCOC)CC2)c2c3c(sc2n1)CCCC3	14.0*	-0.1	27.0	-7.6	20.2*	4.0	1.8	13.4	7.5
COC(=O)c1sccc1NC(=O)CSc1ccccc1NS(=O)(=O)c1ccc(Br)cc1	10.9*	0.3	38.7	-7.0	21.0*	2.8	1.6	10.3	5.8
